Shown are actives, neighbours in structure and some others; about 21% of the full set was active somewhere.
RORgamma inh = ROR gamma (mouse) transcription inhibition. 310,000 tested, 5.4% active. AID 2551. Potency, µM (titrated, usually from 53.6 µM), inactives show at the highest dose activity change, negative = inhibition, usual class: inhibitors. Drosophila S2 Gal4-RORgamma UAS-luciferase reporter, 20 h. P51450; note: potency is the fitted concentration of half-maximal effect; nearly all actives have a fitted effect of over 60% in size
Target sequence (P51450 whole entry, looked up, the tested form may be a part): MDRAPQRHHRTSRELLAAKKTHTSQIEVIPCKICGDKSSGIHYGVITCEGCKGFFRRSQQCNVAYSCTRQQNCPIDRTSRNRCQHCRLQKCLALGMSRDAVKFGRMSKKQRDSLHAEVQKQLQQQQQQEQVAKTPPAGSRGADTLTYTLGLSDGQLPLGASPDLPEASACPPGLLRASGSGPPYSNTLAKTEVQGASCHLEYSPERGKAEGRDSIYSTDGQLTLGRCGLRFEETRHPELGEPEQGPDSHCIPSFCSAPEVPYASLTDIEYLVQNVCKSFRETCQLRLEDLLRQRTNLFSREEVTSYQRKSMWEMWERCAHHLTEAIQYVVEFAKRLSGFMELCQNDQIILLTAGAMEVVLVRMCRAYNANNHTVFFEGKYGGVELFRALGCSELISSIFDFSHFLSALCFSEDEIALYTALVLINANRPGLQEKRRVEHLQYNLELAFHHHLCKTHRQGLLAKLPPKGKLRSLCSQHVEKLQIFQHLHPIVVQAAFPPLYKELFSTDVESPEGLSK
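Stable Schneider cell line, Gal4 DNA-binding domain fused to ROR gamma, UAS-luciferase. Cmpd 1 hr RT → CuSO4 700 uM final → 20 hr RT → luciferase reagent 10 min → luminescence.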
ELG1 repair inh = ELG1-dependent DNA repair inhibition; HEK293T ELG1-luciferase reporter, luminescence, 16 h; DNA damage induced by 5-fluorouridine; 330,000 tested, 2.3% active; Potency, µM (series often up to 46.1 µM), for inactives: at the highest dose activity change, negative = inhibition, hits mostly inhibitors; note: potency is the fitted concentration of half-maximal effect; nearly all actives have a fitted effect of over 55% in size
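Step one: seed 2,000 cells per well. Step two: pin-transfer compound or DMSO alongside 5-fluorouridine. Step three: incubate 16 hr, 37 °C, 5% CO2. Step four: add ONE-Glo, wait 30 min, read luminescence.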
IL-1B inflam inh = blocks inflammasome-driven IL-1 beta release; THP-1 LPS/ATP IL-1B secretion, AlphaLISA, 16 h; hits give low values; activity change, % at 57.5 µM; 360,000 tested, 4.7% active; AID 743279; in the data active = activity change below about -50%; inconclusive = mostly about -30% to -49%
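Secreted IL-1B measured by AlphaLISA bead assay after 16 h compound exposure of THP-1 cells; compounds (final up to 57.5 uM) added 1 h before LPS (250 ng/mL) and ATP (1.25 mM) stimulation; lower signal means less secretion.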
Gal4-VP16 FLuc = inhibits Gal4-VP16 luciferase reporter, ROR gamma counter-screen | Drosophila S2 Gal4-VP16 UAS-luciferase, luminescence, 20 h | Potency, µM (doses to about 53.6 µM), for inactives: at the top dose activity, negative = inhibition, usual class: inhibitors | 310,000 tested, 3.5% active;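 note: Gal4-VP16 expression switched on by copper sulfate through the metallothionein promoter; potency is the fitted concentration of half-maximal effect; nearly all actives have a fitted effect of over 50% in size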
TDP1 cell noCPT = qHTS for Inhibitors of human tyrosyl-DNA phosphodiesterase 1 (TDP1): qHTS in cells in absence of CPT. Potency, µM (titrated, usually from 46.2 µM), for inactives: top-dose activity change, negative = growth inhibition, actives largely listed as inhibitors. 420,000 tested, 15% active. AID 686978, 2013. DT40 Tdp1-/- hTDP1 cells, no CPT, ATP luminescence, 48 h; note: potency is the fitted concentration of half-maximal effect; nearly all actives have a fitted effect of over 55% in size
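Readout: luminescence from CellTiter-Glo after 30 min in the dark at RT. Cells: DT40 Tdp1-/- with stable hTDP1, 400/well. Exposure: compounds alone, ≥48 hr, 37 °C.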
DT40 TDP1 CPT = growth inhibition of DT40 Tdp1-/-;hTDP1 cells with camptothecin (screen for TDP1 inhibitors); chicken DT40 Tdp1-/-;hTDP1 cells + 20 nM CPT, ATP luminescence, 48 h; Potency, µM (doses to about 46.2 µM), inactives show at the top dose activity change, negative = growth inhibition, usual class: inhibitors; AID 686979; 420,000 tested, 12% active; note: potency is the fitted concentration of half-maximal effect; nearly all actives have a fitted effect of over 55% in size
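Chicken DT40 Tdp1-/- cells stably complemented with human TDP1 were seeded at 400 cells/well in medium containing 20 nM camptothecin, exposed to pin-transferred compounds, and grown at 37 °C for at least 48 hr. Viability was read as ATP luminescence.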
Active calls of the source: *; ? = inconclusive; / = no result given; ! = not active in a repeat; [ ] = another dose, or the depositor's remark. Unless noted, calls come from the whole dose curve; as a rule, active = well fitted curve in the direction sought with a large enough effect; inconclusive = small, poorly fitted or top-dose-only effect, or another doubt; inactive = no such curve, though single readings can be large; an effect the other way counts as inactive or inconclusive. % is set by controls: 0 for no effect and ±100 for the full control effect.

SMILES	RORgamma inh	ELG1 repair inh	IL-1B inflam inh	Gal4-VP16 FLuc	TDP1 cell noCPT	DT40 TDP1 CPT
Cc1ccccc1Cn1c2ccccc2c2cnn(CC(=O)NCCCN3CCN(C)CC3)c(=O)c21	1%	?	?	-7%	?	?
FC(F)(F)c1nc(NCc2ccccc2)c2nnn(Cc3ccccc3)c2n1	8.9µM*	11%	4	-27%	?	?
CC(C)(C)c1cc(C(=O)NNC(=O)Nc2cccc(Cl)c2)n(Cc2ccccc2)n1	37%	0%	24	-12%	?	?
O=C(O)c1cc2c(N3CCC(Cc4ccccc4)CC3)ncnc2s1	1%	5%	59	14%	1%	1%
COc1ccc(CC(NC(C)=O)C(=O)NC2CCN(S(=O)(=O)c3ccc(NC(C)=O)cc3)CC2)c(OC)c1 (stereo not drawn)	4%	7%	-17	5%	-5%	26%
COc1ccc(NC(=O)C2(C)Cc3c(-c4cccc(C(N)=O)c4)ccnc3O2)cc1 (stereo not drawn)	/	/	-6	/	3.7µM*	3.7µM*
O=C(Nc1ccn(CCCN2CCN(Cc3ccc(F)cc3)CC2)c(=O)n1)OCc1ccccc1	/	/	-10	/	15µM*	21µM*
CCOc1ccccc1N1CCN(C(=O)c2ccccc2)CC1	-7%	1%	5	5%	-21%	-12%
Cc1cc2c(c(=O)n1Cc1cccnc1)C(c1cccs1)C(C#N)=C(N)O2 (stereo not drawn)	15%	?	56	2%	?	-27%
Fc1cc(F)cc(-c2c(-c3ccccc3)ncc3ccc(F)cc23)c1	/	23%	39	/	7.3µM*	13µM*
CCC(=O)N1CCc2cc(S(=O)(=O)NCCC(=O)Nc3ccc(C)cc3C)ccc21	/	/	/	/	23µM*	?
Cc1ccc(Sc2c(C)nn(C(=O)c3ccc(Br)cc3)c2C)cc1	/	/	/	/	-15%	3%
COc1ccc(NC(=O)N(C)C[C@H]2OCCCC[C@H](C)Oc3ccc(NC(=O)Nc4ccc5c(c4)OCO5)cc3C(=O)N([C@@H](C)CO)C[C@@H]2C)cc1	/	/	-30	/	?	21µM*
COc1cccc(-n2ccnc2SCC(=O)Nc2ccccc2)c1	-23%	0%	-15	3%	8.2µM*	5.8µM*
C=CCn1c(SCN2C(=O)c3ccccc3C2=O)nc2ccc(Cl)cc2c1=O	8.9µM*	4%	33	7.9µM*	18µM*	18µM*
CCc1ccc(CNC(=O)c2cc3cc(S(=O)(=O)N4CCCCC4)ccc3n2C)cc1	/	/	/	/	13µM*	?
O=C(NCC1CC1)c1onc(CSc2nc3ccccc3[nH]2)c1C(=O)NCC1CC1	-14%	-9%	-12	2%	?	21µM*
COc1cccc(-c2cc(C(=O)Nc3cc(OC)c(OC)c(OC)c3)no2)c1	12%	23µM*	-26	-10%	9.2µM*	12µM*
CCC(=O)NNc1nc2c(C)cc(C)cc2s1	13µM*	?	-3	?	0%	?
COC(=O)C[C@H]1N(S(=O)(=O)c2ccc(C)cc2)C(C(C)C)CC1(C(=O)OC)C(=O)OC (stereo partly drawn)	/	/	-20	/	?	?
O=C(COC(=O)C1CC2CCCC(C1)C2=O)Nc1nc(-c2ccc(F)c(F)c2)cs1 (stereo not drawn)	/	?	-5	/	?	?
COc1ccc(/C=N/Nc2cc(C)nc(NS(=O)(=O)c3ccc(C)cc3)n2)cc1	-29%	-13%	-15	-7%	?	?
O=C(c1cccc(F)c1)N1CCC[C@@]2(CCN(c3ccncc3)C2)C1	-13%	/	/	8%	-17%	1%
Cc1cc(NC(=O)C(C)SCC(=O)Nc2cc(C(F)(F)F)ccc2N2CCOCC2)no1 (stereo not drawn)	/	-19%	0	/	?	10%
CCOc1ccc(N2C(=O)CC(N3CCN(c4ccc(C(=O)c5ccncc5)cc4)CC3)C2=O)cc1 (stereo not drawn)	/	/	-3	/	21µM*	?
SMILES	RORgamma inh	ELG1 repair inh	IL-1B inflam inh	Gal4-VP16 FLuc	TDP1 cell noCPT	DT40 TDP1 CPT
CCC1COCCS(=O)(=O)N1Cc1ccc(C)cc1 (stereo not drawn)	-10%	-14%	10	3%	-5%	?
COC(=O)N1CCC2(CCN(C(=O)Nc3cccc(C#N)c3)CC2)CC1	2%	/	/	-3%	-22%	6%
COc1cccc(-c2csc(-c3c(N)c(C(=O)c4ccccc4)n4ccccc34)n2)c1	/	/	/	/	16µM*	?
CC(=O)N1N=C(c2ccc(Br)cc2)CC1c1cccc([N+](=O)[O-])c1 (stereo not drawn)	/	/	-11	/	?	?
COc1ccc(C(=O)Nn2cc3c(c2-c2ccccc2)c(=O)n(C)c(=O)n3C)cc1	2%[0.365 µM]	1%	0	/	-5%	-27%
CCC(CC)C(=O)Nc1nnc(S(=O)(=O)N2CCCC2)s1	13%	9%	-10	-11%	-8%	2%
CCCS(=O)(=O)NC(=O)C1(C)CCCN(C(=O)c2ccc(OC)cc2OC)C1 (stereo not drawn)	/	/	32	/	-13%	-15%
Cc1cc(-c2ccc(C)c(S(=O)(=O)NCc3ccc(Cl)cc3)c2)on1	/	/	/	/	?	-12%
COc1ccc(CNC(=O)Cn2ncn3c(cc4ccccc43)c2=O)cc1	0%	0%	10	2%	?	?
CCOC(=O)c1c(NC(=O)CSc2nc3ccc(C)cc3[nH]2)sc2c1CC(C)(C)NC2(C)C	/	16%	-85*	/	?	?
COC(=O)c1cc(NS(=O)(=O)c2ccc(N3CCOCC3)c(N)c2)cc(C(=O)OC)c1	26%	9%	-54*	-12%	-8%	-2%
COc1cccc(CCNC(=O)CCc2nnc(Cc3cc(OC)ccc3OC)o2)c1	14%	?	22	-3%	13%	1%
CC1=CC(C)(C)Nc2ccc(OC(=O)c3cccnc3)cc21	0.5µM*	0%	-98*	0.79µM*	4.6µM*	2.9µM*
CCCCn1c(CNC(=O)C(C)(C)C)nc2ccccc21	13µM*	-2%	9	?	?	-6%
CCOC(=O)c1[nH]c2c(c1C)C(=O)CC(c1ccco1)C2 (stereo not drawn)	?	23%	82	-5%	0.041µM*	0.58µM*
OC[C@@H]1CN(Cc2ccc(-c3ccccc3)cc2)C[C@H](n2cnc3c(NC4CC4)ncnc32)O1	/	/	9	/	?	?
CCN1CCN(Cc2c(O)ccc3c(=O)c(Oc4ccccc4Cl)c(C(F)(F)F)oc23)CC1	/	/	/	/	21µM*	?
Cc1nn(S(=O)(=O)c2ccc(F)cc2)c(C)c1S(=O)(=O)N1CCCCCC1	/	/	/	/	2%	9%
NC(=O)CSc1nc(C23CC4CC(CC(C4)C2)C3)nc2ccccc12	-2%	27%	?	?	26µM*	?
COc1ccc([C@H]2CN(Cc3ccccc3)C(=O)[C@@H]2CC(=O)Nc2ccccc2)cc1	/	/	-1	/	?	-1%
O=C(C1CCN(S(=O)(=O)c2ccccc2[N+](=O)[O-])CC1)N1CCOCC1	7%	9%	13	-1%	-10%	-12%
